Experimental data as given in PubChem BioAssay AID893 (National Center for Advancing Translational Sciences (NCATS), 2007).
Out of some 75,000 compounds screened, about 5,700 (7.6%) were called active. Entries that show only a call come without a potency. Another 7% or so got no clear call; they are omitted. Calls come from the whole dose curve; as a rule, active = well fitted inhibition curve with a large enough effect; inconclusive = small, poorly fitted or top-dose-only effect; inactive = no such curve, though single readings can be large or run the other way. The full list was thinned out, with actives kept by preference.

What follows are compounds tested against 3-hydroxyacyl-CoA dehydrogenase type-2 (Homo sapiens) (UniProt Q99714) (assay: qHTS Assay for Inhibitors of HSD17B4, hydroxysteroid (17-beta) dehydrogenase 4). Settings: recombinant HSD17B10, NADH fluorescence kinetic; series mostly up to 57.1 µM.
Procedure, shortened: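 20 nM HADH2, pH 9.0 Tris/Tween; cpd preinc 15 min RT; start w/ 1 mM NAD+ + 90 uM b-hydroxybutyryl-CoA; kinetic fluor ex360/em450 q30s x 4 min; delta last-first.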
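Note: the protocol describes HADH2 (HSD17B10) and not the HSD17B4 of the title; nearly all actives have a fitted effect of over 70% in size.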
Potency is the fitted concentration of half-maximal effect.

Row | SMILES | activity change, negative = inhibition | Potency
1 | Cc1noc(C)c1S(=O)(=O)N(CC(=O)NCc1ccc(Cl)cc1)c1ccc2c(c1)OCO2 | – | inactive
2 | CC(=O)OCC1OC(C#Cc2ccccc2Cl)C=CC1OC(C)=O (stereo not given) | -6.58% [at 11.4 µM] (inactive) | –
3 | COc1cccc(Nc2nnc(SCC(=O)N3CC(C)OC(C)C3)s2)c1 (stereo not given) | – | inactive
4 | O=C(c1cc(-c2cccs2)on1)N1CCCCC1 | – | inactive
5 | CCn1c(SCC(=O)Nc2nc3ccc(OC)cc3s2)nnc1-c1ccoc1C | – | inactive
6 | Cn1c(SCC(=O)N2CCOCC2)nnc1-c1ccc(NC(=O)c2ccccc2F)cc1 | – | inactive
7 | Cc1cccc(-c2cc(=O)c3cc(C)ccc3o2)c1 | – | 31.6 µM (active)
8 | CCN(CCCCOC(=O)c1ccc(OC)c(OC)c1)C(C)Cc1ccc(OC)cc1 (stereo not given) | – | inactive
9 | Cc1cc(C(=O)COC(=O)CCCN2C(=O)c3ccccc3C2=O)c(C)n1C | – | inactive
10 | N#Cc1nc(-c2ccc(OCc3ccccc3)cc2)oc1NCCCN1CCOCC1 | – | 25.1 µM (active)
11 | O=C(CN(CC1CCCO1)C(=O)CNS(=O)(=O)c1ccccc1)NCc1ccccc1 (stereo not given) | – | inactive
12 | COc1ccc(C2C(C(=O)Nc3ccccc3OC)=C(C)Nc3nnnn32)c(OC)c1 (stereo not given) | – | inactive
13 | Cc1ccc(OCC(O)CN2CCN(CC(O)COc3ccc(C)cc3Cl)CC2)c(Cl)c1 (stereo not given) | – | inactive
14 | C=CCOC(=O)C(C(C)=O)C(NC(=O)OC)c1ccccc1 (stereo not given) | 10.6% [at 11.4 µM] (inactive) | –
15 | CCCS(=O)(=O)N1CCC(C(=O)NCCc2ccc(OC)c(OC)c2)CC1 | – | inactive
16 | CCOC(=O)CSc1nnc(CNC(=O)c2ccco2)n1-c1ccc(F)cc1 | – | inactive
17 | CCOc1ccc(OCC)c(NC(=O)C2CCN(S(=O)(=O)c3c(C)noc3C)CC2)c1 | – | inactive
18 | O=c1[nH]nc(Cc2ccccn2)c2ccccc12 | – | inactive
19 | CCC(=O)Nc1ccc2c(c1)nc(CCN1CCN(C)CC1)n2C | – | inactive
20 | COc1ccc(Cl)cc1S(=O)(=O)N1CCN(CC(=O)C(C)(C)C)CC1 | – | inactive
21 | CCCC[C@H]1C(=O)N(c2ccccc2)N(c2ccc(O)cc2)C1=O | -15.3% [at 25.6 µM] (inactive) | –
22 | O=c1c2cc3c(=O)n(CC4CCCO4)c(=O)c3cc2c(=O)n1CC1CCCO1 (stereo not given) | – | inactive
23 | O=C(c1cc(C(F)(F)F)cc(C(F)(F)F)c1)N1CCC2(CC1)CN(c1ccncc1)C2 | – | inactive
24 | CNC(=O)c1ccc2nc(NC(C)=O)sc2c1 | – | inactive
25 | O=c1ccc2cc(S(=O)(=O)N3CCN(c4ccccc4)CC3)ccc2o1 | – | inactive

Row | SMILES | activity change, negative = inhibition | Potency
26 | CCCCn1c(SCC(=O)N2CCC(C(=O)OCC)CC2)nc2cc(S(N)(=O)=O)ccc21 | – | inactive
27 | CCOC(=O)c1cc(-c2ccc(Cl)s2)nc2c1c(C)nn2C | – | 31.6 µM (active)
28 | CCOC(=O)NCc1ccc2c(c1)OCO2 | – | inactive
29 | O=C(CN1CCN(S(=O)(=O)c2ccc(F)cc2)CC1)Nc1ccccc1F | – | inactive
30 | Cc1cnc(NC(=O)CSc2nnc(-c3ccccc3)n2Cc2ccccc2)s1 | – | inactive
31 | Cc1cccn2c(=O)c3cc(C(=O)N4COCC4(C)C)n(C)c3nc12 | – | 7.94 µM (active)
32 | CCn1c(COc2cccc(OC)c2)nnc1SCC(=O)N1CCOCC1 | – | inactive
33 | CCOC(=O)c1ccc(N2C(=O)CC(N3CC(C)OC(C)C3)C2=O)cc1 (stereo not given) | – | inactive
34 | CCOC(=O)N1CCN(C(=O)CNC(=O)Cc2ccc(Cl)cc2)CC1 | – | inactive
35 | CCCn1c(=O)c2[nH]c(C3CCCC3)nc2n(CCC)c1=O | – | inactive
36 | FC(F)(F)c1nnc2sc(-c3ccco3)nn12 | – | inactive
37 | COC(=O)Nc1c(C)n(C)n(-c2ccccc2)c1=O | – | inactive
38 | CCCN(CCC)CCNC(=O)c1cc2c(C)nc3ccccc3c2o1 | – | inactive
39 | CCn1c2c(c3ccc(OC)cc31)CCCC2=O | – | 25.1 µM (active)
40 | COCCNCCOCCOc1cccc(OC)c1 | – | inactive
41 | CNc1cc(-c2c(C)noc2C)ncn1 | – | inactive
42 | O=C(COc1ccc2oc3c(c2c1)CCCC3)Nc1ccccn1 | – | inactive
43 | CCCOc1ccc2c3c(c(=O)oc2c1OCCC)CCC3 | – | 12.6 µM (active)
44 | Cc1ccnc(NC(=O)c2ccc(NC(=O)c3ccco3)cc2)c1 | – | inactive
45 | O=C(NC1CCCCC1)c1ccc2c(=O)n(CC3CCCO3)c(=O)[nH]c2c1 (stereo not given) | – | 31.6 µM (active)
46 | Cc1nc2c(C(=O)NCc3ccc4c(c3)OCO4)c[nH]n2c(=O)c1Cc1ccccc1F | – | 31.6 µM (active)
47 | COCCn1c(C)cc(C(=O)CSc2ncnc3sc4c(c23)CCC4)c1C | – | inactive
48 | Cc1cc(Cl)c(S(=O)(=O)NCC2CCCO2)cc1OCC(N)=O (stereo not given) | – | inactive
49 | COc1ccc(Oc2ncc3nc(C)c(=O)n(-c4ccccc4)c3n2)cc1 | – | inactive
50 | Cc1cc(C)c2c(n1)nn1c(N3CCOCC3)cc(C)nc21 | – | 12.6 µM (active)

Row | SMILES | activity change, negative = inhibition | Potency
51 | O=C(Nc1ncc2c(n1)CC(c1ccco1)CC2=O)c1ccc(Cl)cc1 (stereo not given) | – | inactive
52 | Cc1nc2cnc(Nc3ccccc3)nc2n(C[C@H]2CCCO2)c1=O | – | inactive
53 | COc1ccc(N2C(=O)CCC(C(=O)Nc3ccccn3)C2c2ccc(OC)c(OC)c2)cc1 (stereo not given) | – | inactive
54 | c1coc(-c2nc3nc4ccccc4n3nc2-c2ccco2)c1 | – | inactive
55 | O=C(Cl)c1ccc([N+](=O)[O-])cc1 | – | inactive
56 | CCNC(=S)NCC | – | inactive
57 | O=C(CCCN1C(=O)C2C3C=CC(C3)C2C1=O)N1CCN(c2ccccc2)CC1 (stereo not given) | – | inactive
58 | CC(=O)Nc1ccc(-c2cn3cccnc3n2)cc1 | – | 10 µM (active)
59 | CN1CCCC1CCO[C@@](C)(c1ccccc1)c1ccc(Cl)cc1 (stereo not given in full) | – | inactive
60 | CC1(C)CC(=O)C(C=NCc2cccnc2)=C(O)C1 | – | inactive
61 | COc1ccc(Oc2ncc3nc(-c4ccc(F)cc4)c(=O)n(C)c3n2)cc1 | – | 31.6 µM (active)
62 | COc1cc(OC)c2c(c1Cl)OC1(C2=O)C(O)=CC(=O)CC1C (stereo not given) | – | inactive
63 | CCNCCCNCCCNCCCNCC | – | inactive
64 | Cc1ccc2c(c1)c1ncnc(N3CCc4ccccc4C3)c1n2C | – | 31.6 µM (active)
65 | O=C(NCc1ccco1)c1nc(-c2ccccc2)n(-c2ccccc2)n1 | – | inactive
66 | CCOC(=O)Cn1c(CN(Cc2ccccc2)Cc2ccccc2)nc2c1c(=O)[nH]c(=O)n2C | – | inactive
67 | Cc1cc(NC(=O)COC(=O)c2ccc(F)c(S(=O)(=O)N3CCOCC3)c2)no1 | – | inactive
68 | Cn1c(-c2ccco2)nc2cc3ccccc3cc21 | – | 25.1 µM (active)
69 | CCOc1ccc2nc(SC(CC)C(=O)Nc3cc(C)on3)sc2c1 (stereo not given) | – | inactive
70 | Cc1nc2cnc(N3CCN(C)CC3)nc2n(CCC#N)c1=O | – | 31.6 µM (active)
71 | COC(=O)c1ccccc1NC(=O)Cn1nc(C(F)(F)F)c2c1CCC2 | – | inactive
72 | C[C@@H]1O[C@@H](O[C@@H]2[C@@H](O)[C@H](OCCc3ccc(O)c(O)c3)O[C@H](CO[C@@H]3O[C@H](CO)[C@@H](O)[C@H](O)[C@H]3O)[C@H]2OC(=O)/C=C/c2ccc(O)c(O)c2)[C@H](O)[C@H](O)[C@H]1O | – | 2 µM (active)
73 | Cn1c(CN2CCOCC2)nc2cc(NC(=O)c3ccc(Cl)cc3)ccc21 | – | inactive
74 | CCN(CC)C(=O)CSc1nnc(-c2cccc(OC)c2)o1 | – | inactive
75 | COc1ccc(-c2nnco2)cc1OC | – | inactive

Row | SMILES | activity change, negative = inhibition | Potency
76 | Cc1ccc(S(=O)(=O)NCc2nc3ccccc3c(=O)n2N)cc1 | – | inactive
77 | COc1ccccc1CNc1ccnc(-c2c(C)noc2C)n1 | – | inactive
78 | O=C(c1ccco1)N1CCN=C1SCc1cccc(Cl)c1 | – | inactive
79 | CC(=O)N1CCN(CCN=CC2=C(O)CC(C)(C)CC2=O)CC1 | – | inactive
80 | COCCNc1nc(-n2nc(C)cc2C)nc2sc3c(c12)CCCC3 | – | 25.1 µM (active)
81 | Cc1nc2ccccc2c2oc(C(=O)NCCCN3CCC(C)CC3)cc12 | – | inactive
82 | CN1CCc2nc(-c3ccccc3)c(-c3ccccc3)cc2C1 | 2.91% [at 11.4 µM] (inactive) | –
83 | O=C1NC(c2cc3c(cc2Cl)OCO3)Oc2ccccc21 (stereo not given) | – | 31.6 µM (active)
84 | CC1=C(C(=O)Nc2ccccc2)C(c2cccs2)C(C#N)=C(SCC#N)N1 (stereo not given) | – | 31.6 µM (active)
85 | CCOC(=O)N1CCC(NC(=O)Cc2cn(C)c3ccccc23)CC1 | – | inactive
86 | CCN1CCCC1CNC(=O)Cn1cnc2ccc(S(=O)(=O)N3CCC(C)CC3)cc2c1=O (stereo not given) | – | inactive
87 | Cc1ccc(-c2nn(CC(C)(C)C)c3ncnc(N)c23)cc1 | – | inactive
88 | COc1ccccc1CNc1ncnc2ccc(-c3ccc4c(c3)OCO4)cc12 | – | 31.6 µM (active)
89 | c1ccc(-c2cc(-c3nnc4sc(-c5ccccn5)nn34)[nH]n2)cc1 | – | 31.6 µM (active)
90 | C=CC(=O)c1ccc2ccccc2c1 | – | 25.1 µM (active)
91 | COc1ccc(-n2c(C)nc3c(cnn3-c3ccccc3)c2=O)cc1 | – | inactive
92 | COc1ccc(C(=O)N2CCC3(CC2)CCN(c2ccccn2)CC3)cc1 | – | 25.1 µM (active)
93 | COc1cccc(-c2cc(NCCc3c[nH]c4ccc(OC)cc34)ncn2)c1 | – | inactive
94 | COc1ncc2nc(-c3ccc(Cl)cc3)c(=O)n(-c3ccccc3)c2n1 | – | 25.1 µM (active)
95 | COc1ccc(N)c(C)c1 | – | inactive
96 | CN(C)CCCNC(=O)c1ccc2[nH]c3ccccc3c2c1 | – | 20 µM (active)
97 | C[C@@H]1/C=C\CC(=O)OC[C@H]2O[C@@H](C=C[C@@H]2O)[C@H](C)/C=C\CC(=O)OC[C@H]2O[C@H]1C=C[C@@H]2O | -0.26% [at 11.4 µM] (inactive) | –
98 | O=C(O)CCC(=O)N(Cc1ccco1)c1nc(-c2ccccc2)cs1 | – | inactive
99 | COC(=O)C(C(=O)OC)[C@@H]1CCCC(=O)C1 | 8.89% [at 11.4 µM] (inactive) | –
100 | N#CCC(=O)NC(=O)NCC1CC1 | – | inactive
